Pf growth 48h: P. falciparum growth inhibition at 48 hours (one generation) | Potency, µM (titrated, usually from 28.7 µM), usual class: inhibitors | AID 504832 | hit rate 5.9% among 310,000 | P. falciparum luciferase growth in erythrocytes, 48 h
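Read-out is firefly luciferase luminescence from an integrated reporter in P. falciparum, so falling signal marks reduced parasite growth. Infected erythrocytes were at 2% hematocrit and 0.1% parasitemia (final) in Albumax-supplemented RPMI 1640.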
AmpC detergent: blocks E. coli AmpC beta-lactamase in detergent assay | P00811 | AmpC hydrolysis of nitrocefin, absorbance 480 nm, 0.01% Triton | Potency, µM (doses to about 114 µM), usual class: inhibitors | hit rate 0.041% among 370,000 | AID 485294; further: nearly all actives have a fitted effect of over 25% in size
Target sequence (P00811 whole entry, looked up): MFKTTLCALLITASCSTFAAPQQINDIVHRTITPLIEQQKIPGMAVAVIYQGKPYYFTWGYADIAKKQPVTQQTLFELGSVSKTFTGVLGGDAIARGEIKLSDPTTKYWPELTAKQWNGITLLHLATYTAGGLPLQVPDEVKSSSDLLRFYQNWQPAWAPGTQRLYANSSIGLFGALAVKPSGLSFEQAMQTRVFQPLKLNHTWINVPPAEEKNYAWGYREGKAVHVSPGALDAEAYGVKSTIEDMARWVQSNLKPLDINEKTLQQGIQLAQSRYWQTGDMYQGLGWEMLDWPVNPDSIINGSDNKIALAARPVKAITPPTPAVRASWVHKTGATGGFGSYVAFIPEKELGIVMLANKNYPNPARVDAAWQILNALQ
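AmpC (5.3 nM in the dispensed reagent) in 20 mM phosphate pH 7.0 with 0.01% (detergent screen) or 0.0001% Triton X-100 was preincubated with compounds for 15 min at room temperature. Nitrocefin was then added from an 800 uM solution, and hydrolysis was followed at 480 nm.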
AmpC no deterg: blocks E. coli AmpC beta-lactamase in detergent-free assay; AmpC nitrocefin hydrolysis, absorbance 480 nm, 0.0001% Triton; hit rate 0.52% among 330,000; Potency, µM (top dose mostly 57.1 µM), actives largely listed as inhibitors; P00811; further: nearly all actives have a fitted effect of over 20% in size
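AmpC (5.3 nM in the dispensed reagent) in 20 mM phosphate pH 7.0 with 0.01% (detergent screen) or 0.0001% Triton X-100 was preincubated with compounds for 15 min at room temperature. Nitrocefin was then added from an 800 uM solution, and hydrolysis was followed at 480 nm.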
SARS PLpro yeast: blocks SARS-CoV papain-like protease in a yeast assay; Potency, µM (series often up to 32.9 µM), hits mostly activators; S. cerevisiae expressing SARS-CoV PLpro, growth rescue; hit rate 0.19% among 330,000; calls by dose curve; further: nearly all actives have a fitted effect of over 55% in size
Pf growth 96h: inhibits malaria parasite growth, 96 h. P. falciparum luciferase reporter growth, 96 h. Potency, µM (titrated, usually from 28.7 µM), most hits filed as inhibitors. hit rate 6.9% among 320,000
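P. falciparum expressing integrated firefly luciferase grown in erythrocytes (2% hematocrit, 0.05% parasitemia final) with compounds for 96 hours at 37 C, 5% CO2. Growth inhibition read as loss of luminescence after adding luciferase detection reagent.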
Sm TGR inh: S. mansoni TGR enzyme inhibition; Potency, µM (highest dose often 114 µM), actives largely listed as inhibitors; purified TGR, DTNB reduction, TNB absorbance 405 nm; hit rate 3% among 360,000; Q962Y6; AID 485364; further: nearly all actives have a fitted effect of over 60% in size
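TGR 20 nM + NADPH 100 uM (dispensed conc.), cpd preinc 15 min RT; start with NADPH (500 uM addition) then DTNB (15 mM addition). Kinetic TNB absorbance, 405 nm filter. Four-parameter Hill fit across titration.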
Large screens that a line does not name were inactive. Rows were chosen to be rich in hits. Some 12% of all compounds tested hit in one or more screens of this group. Unless noted, the call rests on the fitted dose curve; in most records, active means well fitted curve in the direction sought with a large enough effect; inconclusive means small, poorly fitted or top-dose-only effect, or another doubt; inactive means no such curve, though single readings can be large; an effect the other way counts as inactive or inconclusive.

Cc1cn2c(=O)c(S(=O)(=O)Nc3ccc(OC(F)(F)F)cc3)c(C)nc2s1	none (no result: Pf growth 48h, AmpC no deterg, SARS PLpro yeast, Pf growth 96h)
COc1ccc2[nH]c(=O)c(CN(Cc3ccco3)C(c3nnnn3Cc3ccccc3)C(C)C)cc2c1 (stereo not drawn)	Pf growth 96h 3.3µM (no result: Pf growth 48h)
COCC(C)NC(=O)CCS(=O)(=O)c1nc(-c2ccc(OC)cc2)cc(C(F)(F)F)n1 (stereo not drawn)	Pf growth 96h 9.3µM, Sm TGR inh inconclusive
Oc1c(C(c2ccccc2Cl)N2CCCC2)sc2nc(-c3ccco3)nn12 (stereo not drawn)	none (no result: Pf growth 48h, AmpC no deterg, SARS PLpro yeast, Pf growth 96h)
Cc1cccc(CN2CCC(N3CC(C)OC(C)C3)CC2)c1 (stereo not drawn)	AmpC detergent inconclusive, Pf growth 96h 11.7µM
CCc1cccc(C)c1NC(=O)C1CCN(c2nn3c(=O)cc(C)nc3s2)CC1	Pf growth 96h 9.28µM
CCOC(=O)C1(Cc2ccccc2)CCCN(C(=O)c2cnn(CC)c2)C1 (stereo not drawn)	AmpC detergent inconclusive, Pf growth 96h inconclusive
N=c1n(CCCOc2ccc(Br)cc2)c2ccccc2n1CC(N)=O	Pf growth 48h 13µM, Pf growth 96h 9.3µM
Cc1ccc(-c2nc3ccc(NS(=O)(=O)c4ccccc4)cc3[nH]2)o1	Sm TGR inh 35µM (no result: Pf growth 48h)
Cc1cccc(-c2c3c(=O)n(C)c(=O)n(C)c3cn2CC2CCCO2)c1 (stereo not drawn)	Sm TGR inh 35µM
CC(=O)N1c2ccc(S(=O)(=O)NCC3CCC(C(=O)NC4CCC(C)CC4)CC3)cc2CC1C (stereo not drawn)	Pf growth 48h 13.1µM, Pf growth 96h inconclusive
Cc1ccccc1Cn1c(=O)n(-c2ccccc2)c(=O)c2ccc(C(=O)NCc3ccco3)cc21	AmpC detergent inconclusive, Pf growth 96h 8.3µM
COc1cccc(C2c3[nH]c4ccccc4c3C[C@H]3C(=O)N(CCCO)CC(=O)N23)c1OC (stereo partly drawn)	Pf growth 48h inconclusive, Pf growth 96h inconclusive
COc1cccc(CN2CC(C(=O)N(C)Cc3ccc(C)cc3)CCC2=O)c1 (stereo not drawn)	Pf growth 48h inconclusive
Cn1c(=O)[nH]c(=O)c2c1nc(N1CCOCC1)n2CCN1CCOCC1	Pf growth 48h 1.9µM
CCCCCCCCCCn1c2c(c(=N)c3c1CCC3)CCC2	Pf growth 48h 0.26µM, Pf growth 96h 0.12µM
CC(=O)c1cccc(N(CC(=O)N2CCCC2)S(C)(=O)=O)c1	AmpC detergent inconclusive, Sm TGR inh 45µM (no result: Pf growth 96h)
CC(C)CC(C(=O)Nc1oc(-c2ccco2)c(-c2ccco2)c1C#N)N1C(=O)c2ccccc2C1=O (stereo not drawn)	Pf growth 48h inconclusive, AmpC detergent inconclusive, Pf growth 96h inconclusive, Sm TGR inh 56µM
O=c1c2c3nc4ccccc4nc3n(/N=C/c3ccccn3)c2ncn1-c1ccccc1	Pf growth 48h inconclusive
C=CCN(C(=O)C1=NN(C2CCS(=O)(=O)C2)C(=O)CC1)c1nc(-c2ccc([N+](=O)[O-])cc2)cs1 (stereo not drawn)	none
COc1cc(NC(=O)CCc2c(C)nc3c4c(C)cc(C)nc4nn3c2C)cc(OC)c1	none (no result: Pf growth 48h, AmpC no deterg, SARS PLpro yeast, Pf growth 96h)
O=c1cc(NCCO)c2ccccc2o1	none (no result: Pf growth 48h)
CCOC(=O)c1c(/N=C/c2ccccc2O)sc2c1CCC2	Pf growth 96h inconclusive
CN1CCC(=C2c3ccccc3CCc3sccc32)CC1	Pf growth 48h 15µM
COc1ccc(Cc2nnc(NC(=O)Nc3ccc(F)cc3)s2)cc1	Pf growth 48h inconclusive, Pf growth 96h inconclusive
CCOc1ccc(C(=O)OCC(=O)NCc2ccco2)cc1OCC	AmpC detergent inconclusive, Sm TGR inh 44.7µM
CC(C)C[C@H]1CN=C(Nc2ccccc2)N1CC1CCC1	none
COc1ccc(OC)c(NC(=O)C2CCCN2C(=O)C2CCC(C)CC2)c1 (stereo not drawn)	Pf growth 96h 9.28µM (no result: Pf growth 48h)
O=C(COc1ccc(/C=N/NC(=O)c2ccncc2)cc1)Nc1cccc([N+](=O)[O-])c1	Pf growth 96h inconclusive
CC[C@@]12C(=O)N(c3cccc(F)c3)C(=O)N1[C@H](c1cccc(C)c1)[C@@H]1C(=O)N(Cc3ccccc3)C(=O)[C@@H]12	Pf growth 48h inconclusive, AmpC detergent inconclusive, Pf growth 96h inconclusive
Cc1csc(C(C)NC(=O)c2ccc(OC3CCN(CCc4ccccc4)CC3)cc2)n1 (stereo not drawn)	Pf growth 48h 10.4µM
COc1ccccc1C(=O)NCCC(=O)N(Cc1ccco1)Cc1cccs1	Pf growth 48h inconclusive, Pf growth 96h inconclusive, Sm TGR inh inconclusive

Screening results: PubChem, National Center for Advancing Translational Sciences (NCATS)
